In the library only some 8.1% were active in any assay of this set; here they are far more common.
ClpP mod: qHTS Assay for Activators of ClpP. ATP-dependent Clp protease proteolytic subunit (Bacillus subtilis (strain 168)), P80244. purified B. subtilis ClpP, FRET peptide cleavage, 20 min. Potency, µM (doses to about 57.5 µM). hit rate 1.9% among 340,000; active = well fitted falling curve with a large enough effect; inconclusive = small, poorly fitted or top-dose-only effect; inactive = no such curve, though single readings can be large or run the other way; note: the source files actives as falling curves though it sought activators and does not explain the sign; nearly all actives have a fitted effect of over 65% in size
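Purified B. subtilis ClpP, 10 microg/mL final in Tris/HCl pH8 with KCl, BSA, glycerol and Tween-20, cleaved an Abz/nitrotyrosine-quenched decapeptide. Fluorescence (ex 320, em 430) was read at 0 and 20 min at room temperature. Delta was normalized to 5.8 microM ADEP and DMSO/no-enzyme controls.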
Epigenetic reg: regulators of epigenetic silencing causing reporter derepression in mouse cells; murine LDR cells, GFP reporter derepression, 30 h; Potency, µM (titrated, usually from 53.9 µM), most hits filed as activators; hit rate 0.2% among 280,000; AID 1865; note: nearly all actives have a fitted effect of over 60% in size
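GFP-positive cell count by laser-scanning cytometry (objects 20–120 um) after 30 h, 37 C compound exposure of murine LDR cells; reporter is CMV-GFP integrated at a silenced locus, inducible by HDAC or DNMT inhibitors.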
Gal4-VP16 FLuc: counter-screen for ROR gamma inhibitors: Gal4-VP16 reporter; hit rate 3.5% among 310,000; Potency, µM (titrated, usually from 53.6 µM), hits mostly inhibitors; Drosophila S2 Gal4-VP16 UAS-luciferase, luminescence, 20 h;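 note: Gal4-VP16 expression switched on by copper sulfate through the metallothionein promoter; nearly all actives have a fitted effect of over 50% in size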
Sfp inh: blocks B. subtilis Sfp PPTase activity. Q9F4F7. Biochemical Sfp PPTase activity, qHTS. Potency, µM, actives largely listed as inhibitors. hit rate 3.5% among 310,000;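 note: the enzyme is Sfp with the accession as filed and its product quenches rhodamine fluorescence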
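Fluorescence-quenching assay with 15 nM Sfp, 5 uM rhodamine-CoA and 12.5 uM BHQ-2-labelled ybbR peptide in pH 7.6 Hepes/MgCl2 buffer. Enzyme was pre-incubated with compound for 15 min at room temperature. Rate was taken from the 30-min fluorescence change (525/598 nm).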
RORg inh: inhibitors of mouse ROR gamma transcriptional activity; hit rate 5.4% among 310,000; P51450; Drosophila S2 Gal4-RORgamma UAS-luciferase reporter, 20 h; Potency, µM (series often up to 53.6 µM), actives largely listed as inhibitors; AID 2551; note: nearly all actives have a fitted effect of over 60% in size
Target sequence (P51450 whole entry, looked up, the tested form may be a part): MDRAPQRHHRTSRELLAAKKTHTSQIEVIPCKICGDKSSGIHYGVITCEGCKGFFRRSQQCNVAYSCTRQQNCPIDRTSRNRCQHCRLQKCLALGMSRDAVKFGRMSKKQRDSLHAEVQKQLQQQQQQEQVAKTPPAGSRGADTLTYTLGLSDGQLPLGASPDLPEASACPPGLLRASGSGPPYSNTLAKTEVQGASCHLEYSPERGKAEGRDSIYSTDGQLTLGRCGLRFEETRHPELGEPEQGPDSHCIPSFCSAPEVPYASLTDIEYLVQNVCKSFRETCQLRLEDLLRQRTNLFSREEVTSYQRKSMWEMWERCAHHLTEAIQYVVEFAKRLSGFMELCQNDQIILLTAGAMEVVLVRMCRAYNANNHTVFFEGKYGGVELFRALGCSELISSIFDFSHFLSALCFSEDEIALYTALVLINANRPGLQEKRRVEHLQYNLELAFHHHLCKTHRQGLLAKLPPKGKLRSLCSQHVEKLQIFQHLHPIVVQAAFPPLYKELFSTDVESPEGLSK
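Schneider cells (Drosophila), stable Gal4 DBD–ROR gamma + UAS-luc; 1 hr cmpd preincubation; Cu2+ induction 700 uM final; 20 hr ambient; luminescence.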
PINK1 expr mod: PINK1 expression modulation. PINK1 immunofluorescence, high-content cytometry, 24 h. Potency, µM (doses to about 76.6 µM), most hits filed as activators. hit rate 0.2% among 410,000. AID 624263; active = well fitted activation curve with a large enough effect; inconclusive = small, poorly fitted or top-dose-only effect; cell line not stated here; note: nearly all actives have a fitted effect of over 65% in size
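Measures PINK1 amount and localization on or inside mitochondria by immunofluorescence. Stable cells get compounds at 5 concentrations for 24 hours before fixation and staining; CCCP controls included.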
A number is an active result; n = inactive; u = inconclusive; x = no result shown; ! = repeats disagree; [ ] = another dose, or the depositor's remark. Unless noted, calls come from the whole dose curve; as a rule, active = well fitted curve in the direction sought with a large enough effect; inconclusive = small, poorly fitted or top-dose-only effect, or another doubt; inactive = no such curve, though single readings can be large; an effect the other way counts as inactive or inconclusive.

SMILES	ClpP mod	Epigenetic reg	Gal4-VP16 FLuc	Sfp inh	RORg inh	PINK1 expr mod
CCn1c(C)cc(/C=C2\NC(=O)N(CC(=O)Nc3ccc(F)cc3)C2=O)c1C	x	25µM	n	n	n	n
CC(C)Cn1c2c(c(=O)[nH]c1=O)C(C(F)(F)F)(C(F)(F)F)N=C(CCC1CCCCC1)N2	n	n	11.2µM	n	u	n
CCOc1ccc(Nc2nc(Cc3nnc(SCC(=O)NCC4CCCO4)n3C)cs2)cc1 (stereo not drawn)	n	n	n	28.2µM	n	n
Cc1cc(=O)[nH]c(NN=C2CCCCC2C)n1 (stereo not drawn)	n	x	x	x	x	n
CCn1c(/N=C/c2ccc(OC)cc2O)nc2ccccc21	n	x	u	n	20µM	n
Cc1ccc(NC(=O)CCC(=O)N2CCSc3ccccc32)cc1Cl	n	n	x	x	x	n
Cc1cc(C)n(CC(=O)NC2C(=O)N3C(C(=O)O)=C(CSc4nnc(C)s4)CSC23)n1 (stereo not drawn)	n	n	n	56µM	n	n
Cc1ccc(N2CCN(c3ccc(NCc4nc5ccccc5n4C)cc3)CC2)cc1	n	n	n	u	11µM	n
COc1ccc(/C=N/Nc2ccccn2)cc1OC	x	n	u	56µM	u	n
COc1cccc(/C=N/n2nnnc2N)c1OCc1ccccc1Cl	u	n	n	n	n	n
Cc1ccccc1CNC(=O)C(=O)NCC(c1ccc2c(c1)OCO2)N1CCOCC1 (stereo not drawn)	n	n	x	x	x	n
C/C(=N\NC(=O)c1cc(C)nc2ccccc12)c1ccco1	n	n	n	n	n	n
O=C(NCc1ccco1)c1ccc(S(=O)(=O)N2CCOCC2)cc1	n	n	n	20µM	n	n
C1CCc2nc3c(nc2C1)CCCC3	n	n	n	n	n	n
O=C(COc1ccccc1[N+](=O)[O-])Nc1cccnc1	n	n	n	n	n	n
CCCc1c(O)c2ccccc2[nH]c1=O	14µM	n	n	n	n	n
CCOC(=O)N1CCN(C(=O)C(C)N(c2ccc(Oc3ccccc3)cc2)S(C)(=O)=O)CC1 (stereo not drawn)	n	n	x	n	n[0.365 µM]	n
CC1CCN(c2nc(-c3ccccc3)cc(C(F)(F)F)n2)CC1	u	n	n	n	n	n
CC(/C=C/C=C(C)/C=C/C(=O)O)=C\C=C\C=C(C)\C=C\C=C(C)\C=C\C(=O)O	x	x	n	x	n	x
CCOc1ccc(C(=O)NCC(=O)Nc2cc(C)ccn2)cc1OCC	n	x	x	x	x	n
CCOc1ccc(/C=C2\SC(=S)N(C(C(=O)O)c3ccccc3)C2=O)cc1OC (stereo not drawn)	n	n	n	56µM	n	n
COc1ccc(-c2cc3ccccc3n2CC(O)CNCCO)cc1 (stereo not drawn)	11µM	n	n	n	n	n
C=CCN(CC=C)C(=S)NC(=O)Cc1cccc2ccccc12	x	u	0.79µM	n	0.2µM	n
Cc1cc[n+](CCC2CCCCC2)c2ccccc12	n	x	x	x	x	x
Cc1cccc(NC(=O)Nc2ccc3c(c2)CCC3)c1	n	x	n	n	n	n
SMILES	ClpP mod	Epigenetic reg	Gal4-VP16 FLuc	Sfp inh	RORg inh	PINK1 expr mod
Cc1ccc(/C=C/C(=O)N2CC(C)CC(C)C2)o1 (stereo not drawn)	n	u	n	16µM	n	n
CCC(=O)OC1C(N(C)C)CC(C)O[C@H]1O[C@H]1[C@H](C)[C@@H](O[C@H]2CC(OC)[C@@H](O)C(C)O2)[C@H](C)C(=O)O[C@@H](CC)[C@](C)(O)[C@@H](O)[C@H](C)C(=O)[C@@H](C)C[C@]1(C)O (stereo partly drawn)	x	x	n	n	n	x
CCOc1ccc(NC(=O)Nc2cccs2)cc1	n	n	u	56µM	n	n
CCn1nc(C)c(/C=N/NC(=O)c2ccc3c(c2)c(C)c(C)n3Cc2ccccc2)c1C	10µM	n	n	n	n	n
CCN(C(=O)CN1C(=O)c2ccccc2Sc2ccc(C(=O)OC)cc21)c1cccc(C)c1	n	n	x	x	x	n
COc1ccc(CCNC(=O)C(=O)NCC(c2ccc3c(c2)OCO3)N2CCOCC2)cc1 (stereo not drawn)	n	n	x	x	x	n
N#Cc1nc(-c2ccc(COc3ccccc3)o2)oc1N1CCCCC1	32µM	n	x	x	x	n
CC(=O)Nc1ccc(C(=O)CCl)cc1	n	x	u	x	4.47µM	n
COc1ccc(C(=O)NC(=S)N2CCOCC2)cc1OC	n	n	u	u	11.2µM	n
CC1(C)Cc2nc3oc4c(NCCCN5CCOCC5)ncnc4c3cc2CO1	x	n	n	n	n	n
CC1=C(C(=O)N2CCOCC2)C(c2ccccc2F)C2=C(CCCC2=O)N1 (stereo not drawn)	25µM	n	n	n	n	n

Screens (PubChem)
